Records with an inconclusive call do not appear. A call without a number means that no potency is given here. Activity calls are given as the source filed them. The call rests on the fitted dose curve; in most records, active means well fitted inhibition curve with a large enough effect; inconclusive means small, poorly fitted or top-dose-only effect; inactive means flat fitted curve, though single readings scatter.
test system: TAB109; experiment: qHTS profiling for inhibitors of Plasmodium falciparum proliferation (AID 504749); further: nearly all actives have a fitted effect of over 60% in size; details: P. falciparum in erythrocytes, SYBR Green DNA, 72 h; series mostly up to 28.7 µM
Method in brief: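 Three-day growth assay of blood-stage parasites in erythrocytes (0.3% parasitemia, 2.5% hematocrit) at 37 C, 5% CO2, quantified by SYBR Green DNA staining after overnight detergent lysis.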
Potency means the concentration at half of the fitted maximal effect.

Row | Structure (SMILES) | Potency
1 | CC(=O)Nc1ccc(OC(C)=O)cc1 | inactive
2 | CC(C)(C)c1ccc2c(S(=O)(=O)O)c(C(C)(C)C)ccc2c1 | inactive
3 | CCCCCCCCCCCCOCCCN | inactive
4 | COC(=O)C(CN)c1c[nH]c2ccc(OC)cc12 (centres undefined) | inactive
5 | CC1(C)S[C@@H]2[C@H](NC(=O)C3(N)CCCCC3)C(=O)N2[C@H]1C(=O)O | inactive
6 | FC(F)(F)C(F)(F)C(F)(F)C(F)(F)C(F)(F)C(F)(F)F | inactive
7 | CCCCO | inactive
8 | CCOC(=O)c1c[nH]c2cc(OCC(C)C)c(OCC(C)C)cc2c1=O | 89.1 nM (active)
9 | CCN(CC)CCOc1ccc2nc(N(C)C)sc2c1 | inactive
10 | OCl | inactive
11 | COC(=O)CC[C@H](N)C(=O)O | inactive
12 | COc1cc(S(C)=O)ccc1-c1nc2ncccc2[nH]1 (centres undefined) | inactive
13 | O=C(O)Cc1nn(Cc2ccc(Br)cc2F)c(=O)c2ccccc12 | inactive
14 | O=C(O)/C=C/c1ccccc1 | inactive
15 | Cc1cccc(C)c1NC(=O)NC1=CCCN1C | inactive
16 | NCC[C@H](O)C(=O)N[C@@H]1C[C@H](N)[C@@H](O[C@H]2O[C@H](CN)[C@@H](O)[C@H](O)[C@H]2O)[C@H](O)[C@H]1O[C@H]1O[C@H](CO)[C@@H](O)[C@H](N)[C@H]1O | inactive
17 | CC1=CC(=O)NS(=O)(=O)O1 | inactive
18 | O=C(O)[C@H]1C(=CCO)O[C@H]2CC(=O)N12 | inactive
19 | CCC(Cc1c(I)cc(I)c(O)c1I)C(=O)O (centres undefined) | inactive
20 | CCCCC[C@H](O)/C=C/[C@@H]1[C@H]2C/C(=C/CCCC(=O)O)O[C@H]2C[C@H]1O | inactive

Row | Structure (SMILES) | Potency
21 | FCOC(C(F)(F)F)C(F)(F)F | inactive
22 | C=Cc1ccc(S(=O)(=O)O)cc1 | inactive
23 | CC12CCC(C[N+](C)(CCC[N+](C)(C)C)C1)C2(C)C (centres undefined) | inactive
24 | CC1CC(OC(=O)C(O)c2ccccc2)CC(C)(C)C1 (centres undefined) | inactive
25 | CC/C(=C(/CC)c1ccc(OP(=O)(O)O)cc1)c1ccc(OP(=O)(O)O)cc1 | inactive
26 | O=C(NNCNNC(=O)c1ccncc1)c1ccncc1 | inactive
27 | CC(C)c1ncc([N+](=O)[O-])n1C | inactive
28 | CC(C)CCC[C@@H](C)[C@H]1CC[C@H]2[C@@H]3CC[C@@H]4C[C@H](O)CC[C@]4(C)[C@H]3CC[C@]12C | inactive
29 | Cc1ccc(S(=O)(=O)NCl)cc1 | inactive
30 | CC(/C=C/C=C(\C)C(=O)O[C@@H]1O[C@H](CO[C@@H]2O[C@H](CO)[C@@H](O)[C@H](O)[C@H]2O)[C@@H](O)[C@H](O)[C@H]1O)=C\C=C\C=C(C)\C=C\C=C(/C)C(=O)O[C@@H]1O[C@H](CO[C@@H]2O[C@H](CO)[C@@H](O)[C@H](O)[C@H]2O)[C@@H](O)[C@H](O)[C@H]1O | inactive
31 | CCCCCCCCCCCCCCCCCC(=O)OCC(C)O (centres undefined) | inactive
32 | CC(C)(Oc1ccc(C2CCCc3ccccc32)cc1)C(=O)O (centres undefined) | inactive
33 | CO | inactive
34 | O=C(O)/C=C/C(=O)Nc1ccc(S(=O)(=O)Nc2nccs2)cc1 | inactive
35 | N[C@H](CC(=O)O)C(=O)O | inactive
36 | CCCc1ccc(C(=O)O)cc1 | inactive
37 | O=S(=O)(O)CC(S)CS (centres undefined) | inactive
38 | O=c1[nH]c(=O)n([C@H]2C[C@H](O)[C@@H](CO)O2)cc1/C=C/Br | inactive
39 | CN[C@@H]1[C@H](O[C@H]2[C@H](O[C@H]3[C@H](O)[C@@H](O)[C@H](N=C(N)N)[C@@H](O)[C@@H]3N=C(N)N)O[C@@H](C)[C@]2(O)C=O)O[C@@H](CO)[C@H](O)[C@H]1O | inactive

Source: PubChem BioAssay (NCATS)
